# From PubChem
# Many of the other results were omitted from the sample, so hits are more common in it than they were.
# Pf apPOL block – Pf-apPOL inhibitors, biochemical, fluorescence; Plasmodium falciparum apicoplast DNA polymerase (apPOL); Recombinant Pf-apPOL, molecular beacon fluorescence, 1.5 h; inhibition, % at 10 µM; hit rate 0.25% among 210,000
# mHTT-CaM PPI inh – mutant huntingtin-calmodulin interaction inhibitors – biochemical, AlphaScreen, primary screen. AID 1671202, 2021. P42858. AlphaScreen His-mHTT/GST-CaM binding, luminescence. inhibition, % at 15 µM. hit rate 3.6% among 190,000;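 note: 0% = both proteins with DMSO and 100% = one protein alone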
# * marks the source's active call; other numbers are inactive results; nt = no result given; + = active, no number; ! = not confirmed by another sample. Cut-off read from the data, not from the text of the source: active = inhibition above about 50%; inactive = the rest.
SMILES,Pf apPOL block,mHTT-CaM PPI inh
CC(C)(C)C1CCc2onc(C(=O)Nc3cc(Cl)ccc3O)c2C1 (configuration not stated),-5,61*
Cc1c2occ(-c3ccc4c(c3)OCO4)c2cc2c1oc(=O)c1ccccc12,5,-2
CC(=O)Nc1cccc(N2CC(C(=O)Nc3ccc(Cl)cc3)CC2=O)c1 (configuration not stated),2,3
CS(=O)(=O)Nc1ccc(Cl)cc1Cl,nt,-2
Cc1ccc(CNC(=O)C2(C)CCCN(C(=O)NCc3ccccc3)C2)cc1 (configuration not stated),2,-6
Cc1ccc(O)c(N=Cc2ccc(Cl)c([N+](=O)[O-])c2)c1,0,23
O=c1c(-c2ccc(O)cc2)coc2cc(O)cc(O)c12,-2,nt
COCCn1cc(C(=O)NCCCN(C)Cc2ccccc2)c2c3ccccc3n(C)c2c1=O,-3,6
COc1ccc(-c2nc3cccnc3n2C2CCN(C(=O)Nc3cccc(OC)c3)C2)cc1 (configuration not stated),-8,46
CCOc1ccc(CNS(=O)(=O)c2ccc3[nH]c4c(c3c2)CCCCC4)cc1,-1,55*
CC(C)CC1C(=O)N(Cc2cn(CCC3OCCO3)nn2)CCS(=O)(=O)N1Cc1ccc(-c2cccc(N(C)C)c2)cc1 (configuration not stated),2,72*
CC(=O)N1CCC2(CC1)N=C(c1ccc3c(c1)OCO3)CC(c1ccccc1O)N2 (configuration not stated),8,18
COCCNc1nc(SCc2ccccc2Cl)nc2ccccc12,-4,58*
Cc1ccc(C)c(NC(=O)N2CCc3nc(-c4ccc(Cl)cc4)ncc3C2)c1,-5,0
O=C(CSc1nc2ccccc2c(=O)n1Cc1ccco1)Nc1ccccc1C(F)(F)F,-6,-4
CCN1C(=O)C(O)(CC(=O)c2ccccc2OC)c2ccccc21 (configuration not stated),1,0
N#Cc1cccc(CN2CCCC(c3nncn3-c3ccccc3)C2)c1 (configuration not stated),-2,2
Cc1ccc(NC(NC(=O)c2cccs2)C(=O)c2ccccc2)cc1 (configuration not stated),-3,38
CC(C)C(=O)N1CCc2c(c(C(=O)NCc3ccccc3)nn2C)C1,-6,0
O=C(Oc1ccc2c(c1)OC(=Cc1ccccc1Br)C2=O)c1ccco1,-4,50*
COc1cc(Br)ccc1NS(=O)(=O)c1ccc(Cl)cc1,9,-16
Cc1csc(NC(=O)c2ccc(=O)n(C)n2)n1,-6,-6
Cc1cc(OCC(=O)Nc2nccs2)ccc1C(C)C,-3,-8
CC1(C)CC(=O)C2=C(C1)N=C1c3ccccc3C(=O)C1C2c1ccc(Br)cc1 (configuration not stated),-2,65*
O=C(CCC(=O)NCCC1=CCCCC1)NCCC1=CCCCC1,nt,-7
SMILES,Pf apPOL block,mHTT-CaM PPI inh
O=C(O)COc1ccccc1O,-1,94*!
COc1cccc(Nc2nc(-c3ccccc3)cs2)c1,1,62*
CC(=O)c1cc(C#N)c(SC/C=C/c2ccccc2)nc1C,-19,97*
O=C(c1ccco1)N1CCCC2(C1)Nc1ccccc1NC2=NC1CCCC1 (configuration not stated),-1,79*
CN(C)S(=O)(=O)c1cc(C(=O)Nc2ccccn2)c(Cl)cc1Cl,-4,30
COc1cc(C=C2Oc3c(ccc4c3CN(Cc3ccccn3)CO4)C2=O)cc(OC)c1OC,-36,100*
O=C(COc1ccccc1)Nc1c2c(nn1-c1ccc(F)cc1)CS(=O)(=O)C2,-5,-3
Cc1ccc(NS(=O)(=O)c2cc3c(s2)CCN(C(=O)C2CCC2)C3)cc1Cl,1,14
C=CSc1sc(Cl)c(N(C)Cc2ccccc2)c1[N+](=O)[O-],-76,64*
O=C(Cc1noc2ccccc12)N1CCN(c2cc(-c3ccccc3)ncn2)CC1,-12,4
COc1cccc(COc2ccc3oc(=O)c(-c4ccccc4)c(C)c3c2)c1,-9,-35
O=C1N=C(c2ccccc2)S/C1=C/c1ccc2c(c1)OCO2,1,-3
COc1ccc(-c2nc3cccnc3n2C2CCN(C(=O)Nc3ccc(F)cc3)C2)cc1 (configuration not stated),-2,3
COc1ccc(Cl)cc1S(=O)(=O)NCC(c1ccc2c(c1)CCN2C)N(C)C (configuration not stated),-10,69*
Cc1ccc(C(=O)N/C(=C/c2ccc3c(c2)OCO3)C(=O)NC(C)C(=O)O)cc1 (configuration not stated),-3,6
COc1ccc(C=Nc2ccc(Nc3ccccc3)cc2)cc1O,-57,87*
O=C(NCc1ccco1)C1CCc2sc(C(=O)N3CCCCCC3)cc2C1 (configuration not stated),6,10
CCCCCCCC(=O)NN1C(=O)C(=Cc2ccc(O)c(OC)c2)SC1=S,-66,88*
COc1ccc(OCC(=O)N2CCC3(CC2)Nc2cc(C)ccc2-n2cccc23)cc1,4,54*
COc1cc(NC(=O)Cn2cnc([N+](=O)[O-])n2)cc([N+](=O)[O-])c1,2,3
COc1ccc(-n2nc(C(=O)NCC(=O)N3CCCC(C)C3)c3ccccc3c2=O)cc1OC (configuration not stated),-5,19
Cc1ccnc(NC(=O)c2ccc(-c3nc(-c4ccccc4)no3)cc2)c1,-3,-5
CC(C)(C)C(=O)N1CCN(C(C(=O)N2CCCCC2)C2CCCC2)CC1 (configuration not stated),-2,3
Cc1ccc(N2CCN(c3ccc(N4C(=O)COCC4=O)cc3[N+](=O)[O-])CC2C)cc1 (configuration not stated),-14,11
Cc1sc2nc(SCC(N)=O)[nH]c(=O)c2c1C,-9,0
SMILES,Pf apPOL block,mHTT-CaM PPI inh
COc1ccc(-c2c3c(=O)n(C)c(=O)n(C)c3cn2Cc2ccc(Cl)cc2)cc1,10,76*
Cc1cccc(NC(=O)CN(C)S(=O)(=O)c2ccc3[nH]c4c(c3c2)CCCC4)c1,3,64*
Cc1ccc(-n2cc(C(=O)N3CCN(c4ccccc4)CC3)c3ccccc3c2=O)cc1C,-1,74*
CC1CCCC(C)N1CC(O)COc1ccc(C23CC4CC(CC(C4)C2)C3)cc1 (configuration not stated),0,100*
O=[N+]([O-])c1ccc(CSc2ccccn2)cc1,0,nt
CC(C)(C)C(=O)Cn1nnc(-c2ccncc2)n1,-3,nt
COc1ccc(NC(=O)c2cnn3c2NC(c2ccc(C)cc2)CC3C(F)(F)F)cc1 (configuration not stated),-4,19
O=C(c1nnn(-c2ccccc2F)c1-c1ccccn1)N1CC=C(c2ccccc2)CC1,-10,84*
O=C(O)c1cc2c3c(c1)C1C=CCC1C(c1ccc(F)cc1)N3CC1CC=CC21 (configuration not stated),-2,96*
Cc1ccc(C(c2ccc(C)o2)c2ccccc2Br)o1,-1,-16
Cc1ccc(N2NC(=O)/C(=C\c3ccccc3)C2=O)cc1,4,31
O=C(CCN1CCN(C2c3ccccc3-c3ccccc32)CC1)Nc1ccccc1F,-2,15
O=C(Nc1nnc(-c2ccco2)o1)C1c2ccccc2Oc2ccccc21,8,-1
O=C(O)CC(NC(=O)c1ccccc1)c1ccccc1 (configuration not stated),-39,0
O=C(COc1ccc(Cl)cc1)N1CCC2(CC1)Nc1ccccc1-n1cccc12,-2,93*
O=C1C(=C2C/C(=N/O)c3ccccc32)C(=O)c2ccccc21,nt,+
CCOc1cccc(CN2CCCCCC2)c1O,-3,5
CCn1nccc1C(=O)NC1CCN(c2nccnc2OC)C1 (configuration not stated),-2,10
COc1ccc(OC)c(N=Cc2c(C)[nH]n(-c3ccccc3)c2=O)c1,0,67*
O=Cc1cnn2cccnc12,nt,-3
COc1cc([N+](=O)[O-])cc2c1NC(c1ccccc1)C1CC=CC21 (configuration not stated),9,46
Cc1ccc(-n2nc3c(c2NC(=O)c2cccc(C)c2)CSC3)cc1,-4,2
O=C1CCC=C1CSc1ccccc1,nt,-7
